The target in assay [1] is Aryl hydrocarbon receptor (Homo sapiens) (UniProt P35869). The experiment in a line: ATG_Ahr_CIS: Attagene CIS-FACTORIAL HepG2 Assay for human Aryl Hydrocarbon Receptor (Ahr) (AID 2282930). As to conditions: HepG2 AhR cis-factorial reporter transcription; actives raise or lower the signal. The method in brief:
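Reporter mRNA levels, quantified by RT-PCR and fluorescent capillary electrophoresis, reflect endogenous AhR transcriptional activity in HepG2 cells carrying transfected cis-promoter reporter constructs. Readout at 24 h post-dose; gain or loss fitted against DMSO baseline.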

A short description of assay [2]: ATG_GRE_CIS: Attagene CIS-FACTORIAL HepG2 Assay for human Glucocorticoid Response Elements (GRE) (AID 2282947). Particulars: HepG2 GRE cis-reporter, Attagene multiplex mRNA; actives raise or lower the signal. The essentials: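 Reporter transcripts read by RT-PCR with capillary electrophoresis fluorescence after a 24 h chemical exposure of HepG2 cells transiently transfected with multiple cis-element reporter units. Gain or loss fitted against DMSO.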

Assay [3] addresses Hypoxia-inducible factor 1-alpha (Homo sapiens) (UniProt Q16665). The experiment in a line: ATG_HIF1a_CIS: Attagene CIS-FACTORIAL HepG2 Assay for human Hypoxia Inducible Factor 1 (HIF1A) (AID 2282951). As to conditions: HepG2 Attagene cis-factorial HIF1a reporter transcription; actives raise or lower the signal. The essentials:
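HepG2 cells transiently transfected with multiplexed cis-promoter reporter units; reporter mRNA read 24 h after dosing by RT-PCR, 6-FAM primer-extension labelling, HpaI digestion and capillary electrophoresis. Bidirectional fit versus DMSO baseline.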

Assay [4] concerns the target Transcription factor Sp1 (Homo sapiens) (UniProt P08047). Briefly: ATG_Sp1_CIS: Attagene CIS-FACTORIAL HepG2 Assay for human Specificity Protein 1 (Sp1) (AID 2282961). As to conditions: HepG2 Sp1 cis-reporter transcription, actives raise or lower the signal. The method in brief:
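HepG2 cells transiently transfected with multiple reporter transcription units driven by cis-regulatory elements; Sp1-responsive reporter mRNA measured 24 h after dosing by RT-PCR and capillary electrophoresis fluorescence, fitted bidirectionally against DMSO baseline.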

Assay [5] addresses Signal transducer and activator of transcription 3 (Homo sapiens) (UniProt P40763). Briefly: ATG_STAT3_CIS: Attagene CIS-FACTORIAL HepG2 Assay for human Signal Transducer and Activator of Transcription 3 (STAT3) (AID 2282963). As to conditions: HepG2, Attagene cis-factorial STAT3 reporter transcription; actives raise or lower the signal. The essentials:
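Readout is reporter transcript quantified by RT-PCR and capillary electrophoresis, with 6-FAM primer extension and HpaI digestion. Total RNA is taken 24 h after dosing transiently transfected HepG2 carrying cis-regulated reporter units. Bidirectional fit against DMSO.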

Assay [6] can be described thus: ATG_TA_CIS: Attagene CIS-FACTORIAL HepG2 Assay for human TA Basal Promoter (AID 2282964). As to conditions: HepG2 Attagene CIS-factorial TA basal promoter reporter; actives raise or lower the signal. The essentials: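 HepG2 cells transiently transfected with multiplexed cis-promoter reporter units, dosed 24 h. Reporter mRNA measured by RT-PCR, 6-FAM labelling, HpaI digestion and capillary electrophoresis; bidirectional fit versus DMSO baseline, serving as background control.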

Assay [7] in a line: ATG_TCF_b_cat_CIS: Attagene CIS-FACTORIAL HepG2 Assay for human T-Cell-Factor with beta-catenin (TCF/b-cat) (AID 2282965). Particulars: HepG2 TCF/beta-catenin cis-reporter transcription, actives raise or lower the signal. The method in brief:
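Endogenous TCF/LEF activity read as reporter transcript level via RT-PCR and capillary electrophoresis fluorescence in transfected HepG2, 24 h exposure; gain or loss of signal fitted against DMSO controls.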

Assay [8] in a line: ATG_TAL_CIS: Attagene CIS-FACTORIAL HepG2 Assay for human TAL Basal Promoter (AID 2282966).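 Note: background control endpoint measuring basal TAL promoter reporter mRNA not a specific factor.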 As to conditions: HepG2 Attagene cis-factorial TAL promoter reporter; actives raise or lower the signal. The essentials: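 Endogenous transcription-factor activity is sensed in HepG2 cells through transfected cis-promoter reporter constructs. After 24 h dosing, reporter transcripts are quantified by RT-PCR and capillary electrophoresis. Gain or loss of signal is fitted relative to DMSO.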

The nature of assay [9]: ATG_TGFb_CIS: Attagene CIS-FACTORIAL HepG2 Assay for human Transforming Growth Factor (TGF) (AID 2282967). Particulars: HepG2 Attagene CIS TGFb reporter, mRNA transcription; actives raise or lower the signal. The essentials: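 HepG2 cells transiently transfected with cis-promoter-driven multiplexed reporter units; 24 h compound exposure. Reporter mRNA measured by RT-PCR, 6-FAM labeling, HpaI digestion and capillary electrophoresis; bidirectional fit versus DMSO baseline.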

Assay [10] in a line: ATG_VDRE_CIS: Attagene CIS-FACTORIAL HepG2 Assay for human Vitamin D Receptor Element (VDRE) (AID 2282968). As to conditions: HepG2 VDRE cis-reporter transcription, actives raise or lower the signal. The method in brief:
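Readout is VDRE-driven reporter mRNA reflecting endogenous factor activity in human HepG2 cells, sampled 24 h post-dose. Quantification used labelled RT-PCR products separated by capillary electrophoresis; bidirectional analysis relative to DMSO.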

The target of assay [11] is X-box-binding protein 1 (Homo sapiens) (UniProt P17861). The experiment in a line: ATG_Xbp1_CIS: Attagene CIS-FACTORIAL HepG2 Assay for human X-box Binding Protein 1 (XBP1) (AID 2282972). As to conditions: HepG2 XBP1 cis-element reporter, Attagene multiplex; actives raise or lower the signal. The essentials:
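Read-out: fluorescent reporter mRNA fragments resolved by capillary electrophoresis after RT-PCR. Human HepG2 liver cells carried transfected cis-promoter reporter units and were exposed to chemicals for 24 hours. Gain or loss of signal fitted relative to DMSO baseline.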

Assay [12] can be described thus: ATG_M_32_TRANS: Attagene TRANS-FACTORIAL HepG2 Assay for M32 Transcription Factor (Internal Marker) (AID 2282984; active = hit-call score of the fitted dose curve at least 0.9, where 1 is the maximum). As to conditions: HepG2 Attagene TRANS M32 internal marker reporter. The method in brief: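 Internal background reporter in transfected HepG2: after 24 h chemical exposure, RNA reverse-transcribed, reporter cDNA amplified, fluorescently labelled and HpaI-cut, then sized by capillary electrophoresis. Gain of signal fitted against DMSO control.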

The target of assay [13] is Transcriptional activator Myb (Homo sapiens) (UniProt P10242). The experiment in a line: ATG_Myb_CIS: Attagene CIS-FACTORIAL HepG2 Assay for human Myeloblastosis (Myb) Proto-Oncogene Transcription Factor (AID 2282986). As to conditions: HepG2 Attagene CIS-FACTORIAL Myb reporter transcription; actives raise or lower the signal. The method in brief: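 HepG2 cells were transiently transfected with cis-regulated multiple reporter transcription units reflecting endogenous Myb activity, then exposed to compound for 24 hours. Reporter mRNA was measured by RT-PCR with capillary electrophoresis; bidirectional fitting versus DMSO baseline.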

The nature of assay [14]: ATG_NFI_CIS: Attagene CIS-FACTORIAL HepG2 Assay for human Nuclear Factor I (NFI) (AID 2282989). As to conditions: HepG2 cis-regulatory reporter, NFI response element transcription; actives raise or lower the signal. The essentials:
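HepG2 cells transiently transfected with cis-element-driven multiplexed reporter transcription units, dosed for 24 h. Reporter mRNA quantified by RT-PCR, fluorescent labelling, HpaI digestion and capillary electrophoresis; bidirectional fit versus DMSO baseline.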

For assay [15], the target named is Myc proto-oncogene protein (Homo sapiens) (UniProt P01106). Briefly: ATG_Myc_CIS: Attagene CIS-FACTORIAL HepG2 Assay for human Myelocytomatosis (Myc) Proto-Oncogene Transcription Factor (AID 2282990). As to conditions: HepG2, Attagene cis-reporter transcription factor activity; actives raise or lower the signal. The method in brief: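 After 24 h chemical treatment of HepG2 cells carrying multiplexed cis-regulated reporter constructs, reporter transcripts quantified by RT-PCR and capillary electrophoresis of fluorescent fragments. Gain or loss fitted against DMSO baseline.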
Chain of Myc proto-oncogene protein (Homo sapiens) (P01106 whole entry, looked up, the tested form may be a part): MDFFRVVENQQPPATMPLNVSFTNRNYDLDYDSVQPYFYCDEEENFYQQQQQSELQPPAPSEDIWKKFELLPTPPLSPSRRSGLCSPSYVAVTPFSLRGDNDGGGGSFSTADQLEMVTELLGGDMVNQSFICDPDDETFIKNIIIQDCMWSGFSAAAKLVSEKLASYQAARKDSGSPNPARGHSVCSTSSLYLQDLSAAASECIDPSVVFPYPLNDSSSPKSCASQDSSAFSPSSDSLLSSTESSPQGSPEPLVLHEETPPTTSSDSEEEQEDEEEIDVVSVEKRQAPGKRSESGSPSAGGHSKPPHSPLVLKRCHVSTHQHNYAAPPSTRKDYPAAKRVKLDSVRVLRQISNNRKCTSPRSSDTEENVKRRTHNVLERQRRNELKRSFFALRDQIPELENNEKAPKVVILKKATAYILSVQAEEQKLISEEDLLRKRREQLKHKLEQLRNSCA

Assay [16] can be described thus: ATG_NRF2_ARE_CIS: Attagene CIS-FACTORIAL HepG2 Assay for human Nuclear Factor Erythroid 2 Related Factor 2 (NFR2) response to Antioxidant Response Elements (ARE) (AID 2282992). Particulars: HepG2 Attagene ARE/NRF2 reporter, transcription factor activity; actives raise or lower the signal. The method in brief: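 Readout: reporter mRNA quantified by RT-PCR plus FAM-labelled primer extension, HpaI digestion and capillary electrophoresis, 24 h after dosing transfected HepG2 cells. Gain or loss of signal is fitted bidirectionally against DMSO baseline.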

Assay [17] in a line: ATG_Oct_MLP_CIS: Attagene CIS-FACTORIAL HepG2 Assay for human Octamer-Binding Transcription Factor (Oct) (AID 2282993). As to conditions: HepG2 Attagene cis-factorial Oct reporter, mRNA; actives raise or lower the signal. The method in brief: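 HepG2 cells transiently transfected with cis-promoter-driven multiplexed reporter transcription units, dosed for 24 h. Reporter mRNA quantified by RT-PCR, fluorescent labelling, HpaI digestion and capillary electrophoresis; bidirectional fits versus DMSO baseline.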

The target in assay [18] is Cellular tumor antigen p53 (Homo sapiens) (UniProt P04637). The experiment in a line: ATG_p53_CIS: Attagene CIS-FACTORIAL HepG2 Assay for human p53 Transcription Factor (AID 2282994). As to conditions: HepG2 p53 cis-element reporter, Attagene mRNA; actives raise or lower the signal. The essentials:
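Read-out: reporter mRNA by RT-PCR plus capillary electrophoresis with fluorescence detection. Human HepG2 liver cells carried transfected multi-reporter cis-element constructs, dosed 24 h. Gain or loss of signal fitted bidirectionally against DMSO control.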

Assay [19] addresses Peroxisome proliferator-activated receptor gamma (Homo sapiens) (UniProt P37231). Briefly: ATG_PPARg_TRANS: Attagene TRANS-FACTORIAL HepG2 Assay for human Peroxisome Proliferator-activated Receptor-gamma (PPARg) (AID 2283007; active = hit-call score of the fitted dose curve at least 0.9, where 1 is the maximum). The method in brief:
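HepG2 cells transiently transfected with multiplexed GAL4-UAS reporter units and exogenous chimeric NR-Gal4 proteins; reporter mRNA quantified after 24 h compound exposure by RT-PCR, fluorescent labelling, HpaI digestion and capillary electrophoresis; gain-of-signal fitted versus DMSO baseline.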

In assay [20] the target is Cellular tumor antigen p53 (Homo sapiens) (UniProt P04637). The experiment in a line: TOX21_p53_BLA_p4_ratio: Tox21 HCT-116 p53 Agonism Beta-lactamase Assay, Ratio, Phase 4 (AID 2283601; active = hit-call score of the fitted dose curve at least 0.9, where 1 is the maximum). The method in brief: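 Signal is the blue/green (460nm/530nm) ratio of cleaved versus uncleaved CCF4-AM substrate, read after 2 h substrate loading. Cells were HCT116 carrying the p53-responsive beta-lactamase reporter, dosed 16 h at 37C, 5% CO2; CellTiter-Glo measured in parallel.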
Chain of Cellular tumor antigen p53 (Homo sapiens) (P04637 whole entry, looked up): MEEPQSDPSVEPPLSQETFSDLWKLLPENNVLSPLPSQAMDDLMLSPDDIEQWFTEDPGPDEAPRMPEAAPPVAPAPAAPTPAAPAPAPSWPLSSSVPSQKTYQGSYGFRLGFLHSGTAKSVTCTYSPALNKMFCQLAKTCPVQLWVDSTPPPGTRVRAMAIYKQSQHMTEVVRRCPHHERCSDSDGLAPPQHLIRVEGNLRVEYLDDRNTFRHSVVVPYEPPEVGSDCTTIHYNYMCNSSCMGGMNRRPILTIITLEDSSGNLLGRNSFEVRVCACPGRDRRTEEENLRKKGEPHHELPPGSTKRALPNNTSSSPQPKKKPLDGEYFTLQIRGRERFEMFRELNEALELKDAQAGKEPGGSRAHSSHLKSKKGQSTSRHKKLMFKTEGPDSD

Consider 4 molecules from PubChem BioAssay (EPA / NIEHS).

Results filed as inconclusive are left out. Where a structure was tested more than once in an assay, its records may differ in their call. Calls of active or inactive are those of the source. Rule for the calls, unless noted: active = hit-call score of the fitted dose curve at least 0.9, where 1 is the maximum; inactive = score below 0.9.

In general, AC50 refers to the midpoint of the concentration-response curve, whichever way the signal moves.

Chain of Hypoxia-inducible factor 1-alpha (Homo sapiens) (Q16665 whole entry, looked up): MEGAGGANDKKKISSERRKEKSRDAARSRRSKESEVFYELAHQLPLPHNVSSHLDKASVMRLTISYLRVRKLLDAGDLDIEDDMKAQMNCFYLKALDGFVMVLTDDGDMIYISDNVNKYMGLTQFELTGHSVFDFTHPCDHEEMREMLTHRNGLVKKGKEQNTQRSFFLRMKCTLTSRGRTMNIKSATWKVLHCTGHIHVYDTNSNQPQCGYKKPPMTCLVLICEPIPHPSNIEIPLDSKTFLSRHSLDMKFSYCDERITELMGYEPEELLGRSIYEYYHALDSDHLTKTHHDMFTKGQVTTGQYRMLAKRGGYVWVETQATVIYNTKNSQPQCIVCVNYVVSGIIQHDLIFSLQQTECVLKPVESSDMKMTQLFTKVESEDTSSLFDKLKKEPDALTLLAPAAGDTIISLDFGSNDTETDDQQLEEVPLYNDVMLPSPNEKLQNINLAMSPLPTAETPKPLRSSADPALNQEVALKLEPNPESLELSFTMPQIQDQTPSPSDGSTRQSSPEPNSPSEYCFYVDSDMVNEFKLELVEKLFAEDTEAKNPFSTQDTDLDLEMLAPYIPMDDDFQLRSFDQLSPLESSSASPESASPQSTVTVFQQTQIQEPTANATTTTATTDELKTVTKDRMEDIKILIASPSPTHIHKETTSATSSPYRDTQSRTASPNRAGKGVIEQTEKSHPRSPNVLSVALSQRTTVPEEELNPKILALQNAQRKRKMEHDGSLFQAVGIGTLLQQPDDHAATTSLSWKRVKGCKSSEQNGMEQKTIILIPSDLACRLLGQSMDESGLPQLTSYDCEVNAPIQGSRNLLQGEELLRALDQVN
Chain of Transcription factor Sp1 (Homo sapiens) (P08047 whole entry, looked up): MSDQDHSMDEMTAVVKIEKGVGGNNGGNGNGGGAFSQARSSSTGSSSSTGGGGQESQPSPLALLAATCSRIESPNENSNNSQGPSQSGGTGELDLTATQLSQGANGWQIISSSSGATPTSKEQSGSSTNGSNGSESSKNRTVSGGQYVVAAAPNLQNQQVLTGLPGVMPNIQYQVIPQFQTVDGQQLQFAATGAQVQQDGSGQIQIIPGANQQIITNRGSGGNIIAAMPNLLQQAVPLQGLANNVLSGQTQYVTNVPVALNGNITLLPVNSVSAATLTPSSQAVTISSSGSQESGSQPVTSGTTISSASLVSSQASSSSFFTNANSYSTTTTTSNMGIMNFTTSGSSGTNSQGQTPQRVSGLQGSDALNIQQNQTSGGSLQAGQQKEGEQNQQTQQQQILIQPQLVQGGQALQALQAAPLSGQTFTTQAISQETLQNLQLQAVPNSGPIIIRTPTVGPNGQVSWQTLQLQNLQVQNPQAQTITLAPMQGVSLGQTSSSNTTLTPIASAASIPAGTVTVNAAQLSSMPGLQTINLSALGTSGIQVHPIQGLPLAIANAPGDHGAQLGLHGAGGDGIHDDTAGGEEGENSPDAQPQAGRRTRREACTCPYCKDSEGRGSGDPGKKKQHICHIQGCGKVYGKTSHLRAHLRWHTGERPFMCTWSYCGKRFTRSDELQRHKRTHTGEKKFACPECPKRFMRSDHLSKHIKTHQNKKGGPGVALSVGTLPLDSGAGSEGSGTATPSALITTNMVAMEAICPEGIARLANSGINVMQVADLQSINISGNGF
Chain of Signal transducer and activator of transcription 3 (Homo sapiens) (P40763 whole entry, looked up): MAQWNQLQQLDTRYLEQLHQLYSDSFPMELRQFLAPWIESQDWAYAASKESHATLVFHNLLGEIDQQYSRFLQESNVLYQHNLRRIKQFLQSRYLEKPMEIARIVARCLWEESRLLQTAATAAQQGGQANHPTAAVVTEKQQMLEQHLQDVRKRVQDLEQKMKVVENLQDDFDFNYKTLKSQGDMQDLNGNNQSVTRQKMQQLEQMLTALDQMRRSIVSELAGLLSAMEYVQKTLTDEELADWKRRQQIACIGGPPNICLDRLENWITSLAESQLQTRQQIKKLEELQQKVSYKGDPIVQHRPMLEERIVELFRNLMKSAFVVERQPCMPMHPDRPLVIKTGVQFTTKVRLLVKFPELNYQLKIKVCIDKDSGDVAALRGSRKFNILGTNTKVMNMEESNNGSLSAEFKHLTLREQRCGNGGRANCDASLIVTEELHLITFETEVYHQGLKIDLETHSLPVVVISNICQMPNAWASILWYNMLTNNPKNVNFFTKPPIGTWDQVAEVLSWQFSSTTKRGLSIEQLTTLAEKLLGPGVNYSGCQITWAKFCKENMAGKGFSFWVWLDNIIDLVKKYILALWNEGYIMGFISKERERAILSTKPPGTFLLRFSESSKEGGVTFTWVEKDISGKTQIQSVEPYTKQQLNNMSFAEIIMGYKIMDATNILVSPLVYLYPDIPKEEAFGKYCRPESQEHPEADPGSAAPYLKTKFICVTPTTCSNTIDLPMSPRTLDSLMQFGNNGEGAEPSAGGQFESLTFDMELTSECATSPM
Chain of Aryl hydrocarbon receptor (Homo sapiens) (P35869 whole entry, looked up): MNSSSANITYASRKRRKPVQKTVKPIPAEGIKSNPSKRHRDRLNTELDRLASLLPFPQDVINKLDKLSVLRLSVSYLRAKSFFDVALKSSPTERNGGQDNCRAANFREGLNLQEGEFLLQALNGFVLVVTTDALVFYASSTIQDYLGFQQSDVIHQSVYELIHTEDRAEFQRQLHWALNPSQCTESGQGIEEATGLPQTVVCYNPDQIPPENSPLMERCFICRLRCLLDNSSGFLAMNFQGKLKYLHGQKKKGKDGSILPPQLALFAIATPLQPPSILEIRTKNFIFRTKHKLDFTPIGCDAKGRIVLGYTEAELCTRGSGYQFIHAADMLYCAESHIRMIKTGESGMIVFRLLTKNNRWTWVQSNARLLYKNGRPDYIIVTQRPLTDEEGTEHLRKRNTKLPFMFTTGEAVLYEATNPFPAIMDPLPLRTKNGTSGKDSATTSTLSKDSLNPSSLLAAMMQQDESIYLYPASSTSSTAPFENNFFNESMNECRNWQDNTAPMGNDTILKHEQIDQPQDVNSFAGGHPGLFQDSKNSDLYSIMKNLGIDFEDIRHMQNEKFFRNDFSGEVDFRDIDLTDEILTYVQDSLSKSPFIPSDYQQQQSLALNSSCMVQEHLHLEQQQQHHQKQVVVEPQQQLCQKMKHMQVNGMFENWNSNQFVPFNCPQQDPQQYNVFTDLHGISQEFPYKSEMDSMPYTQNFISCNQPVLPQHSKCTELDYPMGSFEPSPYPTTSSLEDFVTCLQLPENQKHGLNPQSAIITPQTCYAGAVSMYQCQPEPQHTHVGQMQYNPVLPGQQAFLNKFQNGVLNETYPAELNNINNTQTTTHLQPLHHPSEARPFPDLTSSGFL
Chain of X-box-binding protein 1 (Homo sapiens) (P17861 whole entry, looked up, the tested form may be a part): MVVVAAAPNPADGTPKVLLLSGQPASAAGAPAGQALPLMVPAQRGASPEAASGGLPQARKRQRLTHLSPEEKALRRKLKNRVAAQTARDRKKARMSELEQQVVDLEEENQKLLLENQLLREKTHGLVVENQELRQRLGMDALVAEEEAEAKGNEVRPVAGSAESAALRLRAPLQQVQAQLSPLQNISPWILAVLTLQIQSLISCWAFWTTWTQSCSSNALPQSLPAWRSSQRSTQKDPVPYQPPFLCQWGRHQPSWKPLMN
Chain of Peroxisome proliferator-activated receptor gamma (Homo sapiens) (P37231 whole entry, looked up, the tested form may be a part): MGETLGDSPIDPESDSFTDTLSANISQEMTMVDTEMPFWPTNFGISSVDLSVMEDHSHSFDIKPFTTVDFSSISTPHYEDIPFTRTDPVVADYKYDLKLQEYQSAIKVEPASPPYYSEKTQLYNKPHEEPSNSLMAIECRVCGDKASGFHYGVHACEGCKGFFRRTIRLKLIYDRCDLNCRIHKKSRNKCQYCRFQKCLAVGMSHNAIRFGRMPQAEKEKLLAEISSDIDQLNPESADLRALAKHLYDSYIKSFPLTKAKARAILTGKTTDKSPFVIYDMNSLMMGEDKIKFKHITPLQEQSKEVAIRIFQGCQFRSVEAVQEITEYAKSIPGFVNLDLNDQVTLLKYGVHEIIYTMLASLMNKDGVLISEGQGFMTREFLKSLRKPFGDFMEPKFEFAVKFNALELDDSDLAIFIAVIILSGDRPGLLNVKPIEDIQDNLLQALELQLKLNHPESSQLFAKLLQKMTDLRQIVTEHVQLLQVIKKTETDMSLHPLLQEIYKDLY

Take `CCCC=NO`: the result in assay [1], in assay [2], in assay [3], in [4], in assay [5] and in [6] was inactive. Moreover, the molecule was called inactive in [7], in assay [8], in assay [9], in assay [10], in assay [11] and in [12]. Also, the result in assay [13], in [14], in assay [15], in assay [16], in assay [17] and in assay [18] was inactive. Moreover, in assay [19], the outcome was inactive.

Turning to `Nc1ccccc1C(=O)OCCc1ccccc1`, the AC50 was 10 µM (active) in assay [1]; 31.9 µM (active) in assay [3]; 33.4 µM (active) in [8]; 22.3 µM (active) in assay [10]; 13.1 µM (active) in assay [16]; 24.9 µM (active) in [19]. Also, the molecule was called inactive in [2], in assay [4], in assay [5], in assay [6], in assay [7] and in [9]. In addition, the outcome in assay [11], in [12], in assay [14], in assay [15], in assay [17] and in assay [18] was inactive.

For the molecule `O=[N+]([O-])C=Cc1ccccc1`, the result in assay [2], in assay [3], in [6], in [8], in assay [9] and in assay [12] was inactive. Further, the call in assay [15], in assay [16] and in [20] was inactive. For the same molecule, the half-maximal activity concentration (AC50) is 21.2 µM (active) in assay [4]; 33.4 µM (active) in assay [5]; 18.9 µM (active) in assay [7]; 10.7 µM (active) in [10]; 20.3 µM (active) in assay [11]; 18.6 µM (active) in assay [14]. Moreover, the half-maximal activity concentration (AC50) in assay [17] was 18.5 µM (active); in assay [18] it was 20.2 µM (active); in assay [19] it was 8.83 µM (active).

As for `C[C@]12CC[C@H]3[C@@H](CC[C@@]45O[C@@H]4C(O)=C(C#N)C[C@]35C)[C@@H]1CC[C@@H]2O`, the molecule was called inactive in assay [1], in [5], in [6], in assay [8], in assay [9] and in assay [12]. Also, the outcome in [14], in assay [15], in assay [18], in assay [19] and in assay [20] was inactive. In addition, the concentration at half-maximal activity (AC50) is 64.5 µM (active) in [3]; 75 µM (active) in assay [7]; 33.9 µM (active) in assay [10]; 60 µM (active) in assay [11]; 58.9 µM (active) in [16]; 63.3 µM (active) in [17]. In [20], the AC50 was 65.8 µM (active).
